From PubChem
GPR151 ag: activators of human GPR151, primary screen, cell-based, PathHunter beta-arrestin, luminescence; G-protein coupled receptor 151 (Homo sapiens), Q8TDV0; AID 1508602, 2020; actives 1% (n = 650,000); PathHunter beta-arrestin GPR151 cells; activation, % at 11.2 µM; in the data active = activation above about 4.9%;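 also: 0% = median of compound wells and 100% = cells with positive control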
Target sequence (Q8TDV0 whole entry, looked up): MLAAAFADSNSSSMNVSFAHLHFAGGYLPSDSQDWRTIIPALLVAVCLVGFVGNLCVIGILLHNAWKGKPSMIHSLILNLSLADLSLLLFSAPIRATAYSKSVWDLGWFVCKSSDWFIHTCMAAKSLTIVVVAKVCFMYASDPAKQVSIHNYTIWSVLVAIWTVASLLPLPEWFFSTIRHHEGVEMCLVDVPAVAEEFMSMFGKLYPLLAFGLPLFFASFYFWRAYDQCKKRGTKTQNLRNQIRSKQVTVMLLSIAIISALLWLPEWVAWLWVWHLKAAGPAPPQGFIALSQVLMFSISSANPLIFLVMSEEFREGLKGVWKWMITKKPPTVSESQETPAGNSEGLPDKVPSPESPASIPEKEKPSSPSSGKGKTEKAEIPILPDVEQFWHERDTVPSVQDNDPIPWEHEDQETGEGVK
TEAD-YAP inh: TEAD-YAP interaction inhibition, primary screen, TEAD-YAP interaction inhibitor project, luminescence, HEK-TIYL cells; TEAD-Gal4/YAP UAS-luciferase luminescence; inhibition, % at 9.12 µM; actives 1.4% (n = 640,000); AID 1259422, 2018; in the data active = inhibition above about 32%;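 also: 0% = median of test compound wells and 100% = reference inhibitor wells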
MITF primary: MITF inhibitors, primary screen, biochemical, AlphaScreen, human. Microphthalmia-associated transcription factor (Homo sapiens), O75030. AlphaScreen MITF homodimerization, bead proximity signal. inhibition, % at 2.6 µM. actives 0.91% (n = 650,000); in the data active = inhibition above about 50%;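 also: 0% = vehicle wells with protein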
FBW7 activator: FBW7 E3 ligase activators, primary screen, biochemical, AlphaScreen, human; AID 1259310, 2017; actives 0.13% (n = 650,000); normalized activity (activation), % at 26.1 µM; F-box/WD repeat-containing protein 7 (Homo sapiens), Q969H0; AlphaScreen FBW7–phospho-cyclin E peptide binding, activator screen; in the data active = normalized activity above about 1.9%;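 also: purified mutant Fbw7 with reduced substrate affinity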
Starred values were filed as active, the others as inactive; i = inactive; . = no result shown. In the library only some 3.4% were active in any assay of this set; here they are far more common.

SMILES	GPR151 ag	TEAD-YAP inh	MITF primary	FBW7 activator
Cc1cc(C)cc(NS(=O)(=O)c2ccc3c4c2CC(=O)N4CC(C)S3)c1 (configuration not stated)	0	34*	2	0
O=[N+]([O-])c1ccc(C=NC(CO)C(O)c2ccc([N+](=O)[O-])cc2)cc1 (configuration not stated)	1	1	-11	0
CCN1CCN(CCCOc2cccc(C(C)C)c2)CC1	-1	7	48	0
COc1cc(C(=O)n2ccc([N+](=O)[O-])n2)cc(OC)c1OC	-1	0	7	0
CC1CCCCN1C(=O)Cn1ncn2c(cc3ccsc32)c1=O (configuration not stated)	0	0	7	0
COc1ccc(NC(=O)C2CC(=O)N=C(N)S2)cc1OC (configuration not stated)	0	7	3	0
O=C(CC1C(=O)NCCN1C/C=C/c1ccccc1)NCC1(O)CCCCC1 (configuration not stated)	2	1	-3	0
COc1ccccc1CNc1ccccc1SC	0	4	-17	0
NC(=O)c1ccnc(-c2ccc(C(=O)NC3CC3)cc2)c1	2	2	10	0
COc1ccc2[nH]c(=O)c(CN(Cc3cccnc3)C(=O)Nc3ccc(F)cc3)cc2c1	0	46*	13	1
Cc1cnc(Nc2ccccc2)nc1Nc1ccc(N2CCOCC2)cc1	1	62*	3	0
CCOc1cc(C2C(C(=O)OC(C)C)=C(C)NC3=C2C(=O)CC(c2ccc(OC)cc2)C3)cc(Cl)c1O (configuration not stated)	0	2	2	0
CCC(C)c1ccccc1NS(=O)(=O)c1cccc([N+](=O)[O-])c1 (configuration not stated)	2	12	1	0
COc1cc(COc2ccc3ccc(=O)oc3c2)cc(OC)c1OC	-1	4	0	0
COc1ccc(S(=O)(=O)Nc2cccc3c(C)c(C)[nH]c23)cc1	2	44*	10	0
Cc1ccc2nc(-c3ccc(SCC(N)=O)nc3)[nH]c2c1	1	53*	-5	0
O=C(CSc1nnnn1-c1ccccc1)Nc1cccc(NC(=O)C23CC4CC(CC(C4)C2)C3)c1	-1	72*	8	0
Cc1cc(C)c2c(n1)nn1c(NCc3ccco3)cc(C)nc21	1	7	i	254*
COc1ccccc1C(=O)Nc1cccc(N2CCC(NCC3CCOCC3)CC2)c1	-1	6	6	0
CS(=O)(=O)c1ccc(C(=O)OCc2cccc(C(F)(F)F)c2)cc1[N+](=O)[O-]	3	52*	10	0
CC1=C(C#N)C(c2cc([N+](=O)[O-])ccc2OC(F)F)C(C#N)=C(C)N1	0	42*	19	1
CC1(C)CC(=O)C2=C(C1)Nc1ccc3ncccc3c1C2c1cn[nH]c1-c1ccc(F)cc1 (configuration not stated)	-1	35*	-2	0
Cc1ccc(-c2cccc3cnc(Nc4ccc(-n5cnc(N6CCOCC6)n5)cc4)nc23)cn1	0	49*	1	1
FC(F)(F)c1cc(-c2ccc(Cl)cc2)no1	0	-4	-1	0
Cc1nc2ccccc2c(=O)n1OC(=O)c1ccc(C(C)(C)C)cc1	0	-4	4	0
SMILES	GPR151 ag	TEAD-YAP inh	MITF primary	FBW7 activator
COc1ccccc1CNS(=O)(=O)c1cc(C(=O)Nc2ccc(Br)cc2)ccc1F	3	33*	1	0
O=C(Nc1cc(Sc2ccc(Br)cc2)cc([N+](=O)[O-])c1)c1nn2c(C(F)(F)F)cc(-c3cccs3)nc2c1Cl	-1	-11	-5	0
CC1CCc2nc(N)c(C#N)c(-c3cccnc3)c2C1 (configuration not stated)	0	50*	19	1.9*
COc1ccc(C2=CC(c3ccc(OC)cc3OC)n3ncnc3N2)cc1 (configuration not stated)	1	56*	16	0
COc1ccc(O[C@H]2C=C[C@@H](c3ccccc3)O[C@@H]2COC(=O)CC/C(C)=N/O[C@H](C)c2cn([C@H](CO)Cc3ccccc3)nn2)cc1	1	.	7	0
Cn1c(=O)n(C)c2cc(NS(=O)(=O)c3ccc(C(C)(C)C)cc3)ccc21	1	25	17	0
CC(C)n1c(NCCN2CCOCC2)nc2c(Nc3ccc(N4CCOCC4)cc3)ncnc21	-1	-11	0	0
COc1ccccc1/C=C(/C#N)C(=O)Nc1ccc(O)cc1	1	10	-9	0
O=C(CCC(=O)N/N=C/c1cccc([N+](=O)[O-])c1)N/N=C/c1cccc([N+](=O)[O-])c1	-1	2	-5	0
COC(=O)C1=C(N)Oc2cc(C)n(Cc3cccnc3)c(=O)c2C1c1ccccc1Cl (configuration not stated)	1	-2	4	0
COc1ccccc1-c1nnc2sc(-c3cc4ccccc4o3)nn12	0	53*	-19	0
Cc1c(NS(=O)(=O)c2ccc([N+](=O)[O-])cc2)c(=O)n(-c2ccccc2)n1C	0	-4	13	2.0*
COc1ccc(NC(=O)c2cc(-c3ccccc3F)no2)cc1OC	-1	6	7	0
CCN(CC)S(=O)(=O)c1ccc(-c2csc(=Nc3ccc(F)cc3)n2CCCO)cc1	1	39*	24	0
COc1ccc(/C=C/c2cccc[n+]2C)c(OC)c1	0	15	25	0
Cc1ccc(S(=O)(=O)N(CC(=O)NCc2ccncc2)Cc2ccccc2)cc1	-1	-2	24	1.9*
Cc1cc(C)c(C=Nc2ccccc2C(N)=O)c(C)c1	1	10	-3	0
O=[N+]([O-])c1c(N2CCCC2)ncnc1N1CCCC1	0	6	-2	0
COc1ccc(C(=O)NCc2nnc(SCC(=O)N3N=C(c4cccs4)CC3c3ccc(OC)cc3)n2-c2cccc(C)c2)cc1 (configuration not stated)	-1	-12	7	0
S=C(N/N=C/C(Br)=C/c1ccccc1)Nc1cccnc1	2	-14	10	0
Cc1ccc(-c2cccc3cnc(NC4CCN(C(=O)N5CCCC5)C4)nc23)cn1 (configuration not stated)	-1	25	9	0
CC(C)(C)P(=NC(=S)NNCCO)(N1CCCCCC1)N1CCCCCC1	2	78*	-6	0
O=C(COc1ccccc1-c1ccccc1)N/N=C/c1cccnc1	-1	47*	-2	0
COc1cc(CNc2nccn3c(-c4cccc(O)c4)cnc23)cc(OC)c1OC	1	0	-1	2.1*
O=C(N/N=C/c1c(O)ccc2ccccc12)c1ccccc1O	1	75*	-31	0
SMILES	GPR151 ag	TEAD-YAP inh	MITF primary	FBW7 activator
O=[N+]([O-])c1ccccc1OCCCN1CCCCC1	-1	2	18	0
CN(C)S(=O)(=O)c1ccc(C(=O)Nc2ccc(Cc3ccncc3)cc2)cc1	1	22	-5	0
CCOC(=O)c1ccc(N=CC2=C(O)c3ccccc3C2=O)cc1	-1	48*	2	0
Cc1ccc(S(=O)(=O)C(NC=O)C(Cl)(Cl)Cl)cc1 (configuration not stated)	-1	12	-2	0
Cc1ccc(C(=O)/C=C/Nc2ccc(Br)cc2F)o1	0	77*	6	0
N#CCCN(C(=O)COC(=O)c1ccc(Cl)cc1N)c1ccccc1	1	-1	-4	0
COc1cccc(/C=N/NC(=O)c2cc(-c3cccc([N+](=O)[O-])c3)n[nH]2)c1O	0	72*	11	0
Cn1c2ccccc2c(=O)c2ccccc21	0	-38	-6	0
